Experimental data taken from ChEMBL document CHEMBL3988442, “University of Dundee, Small-Polar-MMV Screening Library” (2021).
Out of some 48,000 compounds screened, about 13,000 (27%) showed an effect of 50% or more. The list shows a part of the results.

tested on: Wolbachia pipientis; assay: Anti-Wolbachia Cell-Based Screen; type: functional; set-up: scale not given: in the data most compounds retested in dose-response had high values; settings: 5 µM

Going from `Fc1cccc2ncnc(NCCCc3ccncc3)c12` to `CC(NCc1cnc(C2CCC2)s1)c1ccc(-n2cncn2)cc1` (stereo not drawn), the “Percent Effect” value falls from -47.88% to -68.33%.

Compared with `COC1COC2(CCN(C(=O)c3ccccc3F)CC2)C1` (stereo not drawn), `COC1COC2(CCN(C(=O)c3ccc4ccccc4c3)CC2)C1` (stereo not drawn) is higher in “Percent Effect” value: 91.89% for the first, 112.4% for the second.

Going from `O=C(O)C(F)(F)F.O=C(O)C(F)(F)F.c1cc(CN2CCC3(CC2)CC(N2CCCC2)CO3)co1` (stereo not drawn) to `O=C(O)C(F)(F)F.O=C(c1ccccc1F)N1CCC2(CC1)CC(N1CCCC1)CO2` (stereo not drawn), the “Percent Effect” value rises from -12.83% to 116.8%.

First: COC1COC2(CCN(C(=O)c3cnc(C)cn3)CC2)C1 (stereo not drawn)
Second: COC1COC2(CCN(C(=O)c3cocn3)CC2)C1 (stereo not drawn)
The “Percent Effect” value of the first is higher: 14.55% for the first, -7.314% for the second.

Going from `O=C(c1ccccc1)N1CCC2(CC1)CC(Oc1ccccc1)CO2` (stereo not drawn) to `O=C(O)C(F)(F)F.O=C(c1ccccc1F)N1CCC2(CC1)CC(Oc1ccccn1)CO2` (stereo not drawn), the “Percent Effect” value rises from 2.639% to 109.1%.

Going from `CS(=O)(=O)N1CCC2(CC1)CC(Oc1ccccn1)CO2.O=C(O)C(F)(F)F` (stereo not drawn) to `O=C(O)C(F)(F)F.O=C(c1cocn1)N1CCC2(CC1)CC(Oc1ccccn1)CO2` (stereo not drawn), the “Percent Effect” value falls from 10.24% to 3.532%.

Compared with `CCN(C)C1COC2(CCN(C(=O)c3ccc(Cl)cc3)CC2)C1.O=C(O)C(F)(F)F` (stereo not drawn), `COc1ncccc1C(=O)N1CCC2(CC1)CC(OC)CO2.O=C(O)C(F)(F)F` (stereo not drawn) is higher in “Percent Effect” value: -12.32% for the first, 101.4% for the second.

First: COC1COC2(CCN(C(=O)c3ncccn3)CC2)C1 (stereo not drawn)
Second: COC1COC2(CCN(C(=O)c3cscn3)CC2)C1 (stereo not drawn)
The “Percent Effect” value of the first is lower: -17.92% for the first, -7.766% for the second.

Going from `Cc1cc(C(=O)NC2(C#N)CCCC2)c(C)n1-c1cccnc1` to `Cc1cc(NC(=O)CNCc2csc(-c3cnccn3)n2)ccc1Cl`, the “Percent Effect” value rises from -8.526% to -4.536%.

Going from `O=C(Cc1cccs1)NCC1Cn2nnc(-c3ccoc3)c2CO1` (stereo not drawn) to `Cc1ccc2occ(CN3CCN(c4ncccn4)CC3)c(=O)c2c1`, the “Percent Effect” value falls from 6.925% to -23.78%.

Compared with `Fc1ccc(CN2CCC3(CCCN(c4nncs4)C3)C2)cc1.O=C(O)C(F)(F)F` (stereo not drawn), `O=C1CCC2(CCN(Cc3cc(F)ccc3Cl)CC2)CN1C1CCCC1` is lower in “Percent Effect” value: 5.699% for the first, -0.02537% for the second.

Compared with `COc1ccc(S(=O)(=O)NC(=O)C(C)OC)c(OC)c1` (stereo not drawn), `CC(C)C(C)NC(=O)Nc1ccccc1CN1CCOCC1` (stereo not drawn) is lower in “Percent Effect” value: 36.91% for the first, -2.62% for the second.

First: O=C(N[C@@H]1CN(C2CCCC2)C[C@@H]2CCCO[C@@H]21)c1cnccn1.O=C(O)C(F)(F)F
Second: O=C(NCCCn1ccnn1)C1CCCN(C2CCCC2)C1 (stereo not drawn)
The “Percent Effect” value of the first is lower: -9.219% for the first, 9.707% for the second.

Going from `CN(C(=O)C(c1c(F)cccc1Cl)N(C)C)c1nccs1` (stereo not drawn) to `Cc1cccc(CO[C@H]2CO[C@@]3(CCN(S(=O)(=O)N(C)C)C3)C2)n1`, the “Percent Effect” value falls from 2.736% to -27.75%.

First: COc1ncccc1C(=O)N1C[C@@H]2COC[C@]2(CN(C)C)C1.O=C(O)C(F)(F)F.O=C(O)C(F)(F)F
Second: CN(c1ncccc1CNS(=O)(=O)N1CCOCC1)C1CCCCC1
The “Percent Effect” value of the first is lower: -15.94% for the first, 1.985% for the second.

First: O=C1CCC2(CCCN(CCn3cc(Cl)cn3)C2)CN1C1CCCC1 (stereo not drawn)
Second: Cc1ccnn1CCN1CCCC2(CCC(=O)N(C3CCCC3)C2)C1 (stereo not drawn)
The “Percent Effect” value of the first is higher: 113% for the first, 107.9% for the second.

Compared with `COc1coc(CN2CCCC3(CCC(=O)N(C4CC4)C3)C2)cc1=O` (stereo not drawn), `Nc1ccnc(C(=O)N2CCCC3(CCC(=O)N(C4CCCC4)C3)C2)c1` (stereo not drawn) is lower in “Percent Effect” value: 7.748% for the first, 1.558% for the second.

First: Cn1cc(CN2C[C@@H](N3CCCC3=O)[C@H]3OCCC[C@H]32)cn1
Second: O=C1CCCN1C1CCCN(CCn2cc(Cl)cn2)C1 (stereo not drawn)
The “Percent Effect” value of the first is lower: 16.86% for the first, 92.68% for the second.

Compared with `COCCCN1CC2(CCCN(c3ncc(Cl)cc3F)C2)CCC1=O` (stereo not drawn), `COCCN1CC2(CCCN(c3ncc(Cl)cc3F)C2)CCC1=O` (stereo not drawn) is higher in “Percent Effect” value: -2.307% for the first, 2.913% for the second.

First: Cc1cnn(CC(=O)N2CCC3(CCC(=O)N(C4CCCC4)C3)CC2)c1
Second: COCCCN1CC2(CCCN(CCn3cc(Cl)cn3)C2)CCC1=O (stereo not drawn)
The “Percent Effect” value of the first is lower: -24.67% for the first, 116.7% for the second.

First: O=C1CCCN1C1CCCN(CCOc2ccc(F)cc2)C1 (stereo not drawn)
Second: O=C1OCCN1CCN1CCCN(Cc2ccccc2F)CC1
The “Percent Effect” value of the first is lower: -5.922% for the first, 0.37% for the second.

Compared with `Cc1ccc(S(=O)(=O)N2CCOCC2C#N)cc1Br` (stereo not drawn), `O=c1c(CN2CCOCC2)coc2ccc(Cl)cc12` is higher in “Percent Effect” value: -3.449% for the first, 14.49% for the second.

First: Cc1nc[nH]c1CN1C[C@@H]2CC[C@H](C1)N(C(=O)CCc1cnn(C)c1)C2
Second: CCn1ccc2ccc(CN3CCCC3c3nc(C(C)C)no3)cc21 (stereo not drawn)
The “Percent Effect” value of the first is higher: -6.684% for the first, -10.44% for the second.

First: O=c1c(CN2CCOCC2)coc(O)c1CN1CCOCC1
Second: O=c1c(CN2CCCCCC2)coc(O)c1CN1CCOCC1
The “Percent Effect” value of the first is higher: 110.9% for the first, 99.75% for the second.

First: O=c1c(CN2CCCCCC2)coc(O)c1CN1CCCCCC1
Second: O=c1c(CN2CCSCC2)coc(O)c1CN1CCCC1
The “Percent Effect” value of the first is lower: 87.67% for the first, 112.9% for the second.

Compared with `CC(C)NC(=O)Nc1ccccc1CN1CCOCC1`, `O=c1c(CN2CCCCC2)coc2ccc(Cl)cc12` is lower in “Percent Effect” value: 8.436% for the first, -1.352% for the second.

In the case of `FC(F)(F)Sc1ccccc1NCc1nc(C2CC2)no1`, the “Percent Effect” value is reported as 0.6009%.
